Test results from the supplement of paper PMC8975748.
Counter-ions that a name gives are not always drawn. ± gives the standard deviation of the averaged measurements.

Experiments:
[1] = tested on: Saccharomyces cerevisiae BY4741 SeMeCo community; experiment: mean cell size (pixel area) (pixels); higher = larger cells; details: 10 µM; 24 h; SM minimal medium
How it was run: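 Mean cell pixel area per well was measured in a four-plasmid fluorescent community of Saccharomyces cerevisiae BY4741, where every plasmid complements one auxotrophy and carries a fluorescent marker. Cells from an overnight preculture at OD600 = 1.0 were diluted to OD600 = 0.3 and dispensed at 70 µl into 384-well plates acoustically predosed with drug to a final 10 µM in SM medium. Incubation lasted 24 h, followed by paraformaldehyde fixation, automated confocal imaging and analysis in Harmony. Reported figures are averaged over 3 replicates. Same SeMeCo high-content imaging drug screen: Selleck FDA-approved drugs at 10 µM, 24 h in SM medium, 384-well plates, 3 replicates.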

[2] = tested on: Saccharomyces cerevisiae BY4741 SeMeCo community; experiment: z-score of prototroph abundance vs DMSO median; higher = larger share of this subpopulation than in DMSO controls; details: 10 µM; 24 h; SM minimal medium; subpopulation (auxotrophy): Prototroph
How it was run: (§1)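 Cells of a Saccharomyces cerevisiae BY4741 community, carrying four plasmids that each restored one auxotrophy and encoded a distinct fluorescent protein, were pre-grown overnight to OD600 1.0 and diluted to 0.3. A 70 µl volume was added to 384-well plates acoustically predosed with library drugs (10 µM final) and grown 24 h in minimal SM medium. After paraformaldehyde fixation, automated confocal microscopy was used, with single-auxotroph fluorescent strains for thresholds and autofluorescence correction. The abundance of each subpopulation was scored as a z-score against the vehicle-well median.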

[3] = tested on: Saccharomyces cerevisiae BY4741 SeMeCo community; experiment: z-score of subpopulation abundance vs DMSO median, subpopulation auxotrophic for M; higher = larger share of this subpopulation than in DMSO controls; details: 10 µM; 24 h; SM minimal medium; subpopulation (auxotrophy): M
How it was run: as §1

[4] = tested on: Saccharomyces cerevisiae BY4741 SeMeCo community; experiment: z-score of subpopulation abundance vs DMSO median, subpopulation auxotrophic for L; higher = larger share of this subpopulation than in DMSO controls; details: 10 µM; 24 h; SM minimal medium; subpopulation (auxotrophy): L
How it was run: as §1

[5] = tested on: Saccharomyces cerevisiae BY4741 SeMeCo community; experiment: z-score of subpopulation abundance vs DMSO median, subpopulation auxotrophic for H; higher = larger share of this subpopulation than in DMSO controls; details: 10 µM; 24 h; SM minimal medium; subpopulation (auxotrophy): H
How it was run: as §1

[6] = tested on: Saccharomyces cerevisiae BY4741 SeMeCo community; experiment: z-score of subpopulation abundance vs DMSO median, subpopulation auxotrophic for LU; higher = larger share of this subpopulation than in DMSO controls; details: 10 µM; 24 h; SM minimal medium; subpopulation (auxotrophy): LU
How it was run: as §1

[7] = tested on: Saccharomyces cerevisiae BY4741 SeMeCo community; experiment: z-score of subpopulation abundance vs DMSO median, subpopulation auxotrophic for LM; higher = larger share of this subpopulation than in DMSO controls; details: 10 µM; 24 h; SM minimal medium; subpopulation (auxotrophy): LM
How it was run: as §1

[8] = tested on: Saccharomyces cerevisiae BY4741 SeMeCo community; experiment: z-score of subpopulation abundance vs DMSO median, subpopulation auxotrophic for HM; higher = larger share of this subpopulation than in DMSO controls; details: 10 µM; 24 h; SM minimal medium; subpopulation (auxotrophy): HM
How it was run: as §1

[9] = tested on: Saccharomyces cerevisiae BY4741 SeMeCo community; experiment: z-score of subpopulation abundance vs DMSO median, subpopulation auxotrophic for HU; higher = larger share of this subpopulation than in DMSO controls; details: 10 µM; 24 h; SM minimal medium; subpopulation (auxotrophy): HU
How it was run: as §1

[10] = tested on: Saccharomyces cerevisiae BY4741 SeMeCo community; experiment: z-score of subpopulation abundance vs DMSO median, subpopulation auxotrophic for HL; higher = larger share of this subpopulation than in DMSO controls; details: 10 µM; 24 h; SM minimal medium; subpopulation (auxotrophy): HL
How it was run: as §1

[11] = tested on: Saccharomyces cerevisiae BY4741 SeMeCo community; experiment: z-score of subpopulation abundance vs DMSO median, subpopulation auxotrophic for HLU; higher = larger share of this subpopulation than in DMSO controls; details: 10 µM; 24 h; SM minimal medium; subpopulation (auxotrophy): HLU
How it was run: as §1

[12] = tested on: Saccharomyces cerevisiae BY4741 SeMeCo community; experiment: z-score of subpopulation abundance vs DMSO median, subpopulation auxotrophic for HLM; higher = larger share of this subpopulation than in DMSO controls; details: 10 µM; 24 h; SM minimal medium; subpopulation (auxotrophy): HLM
How it was run: as §1

[13] = tested on: Saccharomyces cerevisiae BY4741 SeMeCo community; experiment: z-score of subpopulation abundance vs DMSO median, subpopulation auxotrophic for HUM; higher = larger share of this subpopulation than in DMSO controls; details: 10 µM; 24 h; SM minimal medium; subpopulation (auxotrophy): HUM
How it was run: as §1

[14] = tested on: Saccharomyces cerevisiae BY4741 SeMeCo community; experiment: z-score of subpopulation abundance vs DMSO median, subpopulation auxotrophic for LUM; higher = larger share of this subpopulation than in DMSO controls; details: 10 µM; 24 h; SM minimal medium; subpopulation (auxotrophy): LUM
How it was run: as §1

[15] = tested on: Saccharomyces cerevisiae BY4741 SeMeCo community; experiment: z-score of subpopulation abundance vs DMSO median, subpopulation auxotrophic for U; higher = larger share of this subpopulation than in DMSO controls; details: 10 µM; 24 h; SM minimal medium; subpopulation (auxotrophy): U
How it was run: as §1

[16] = tested on: Saccharomyces cerevisiae BY4741 SeMeCo community; experiment: z-score of subpopulation abundance vs DMSO median, subpopulation auxotrophic for UM; higher = larger share of this subpopulation than in DMSO controls; details: 10 µM; 24 h; SM minimal medium; subpopulation (auxotrophy): UM
How it was run: as §1

[17] = tested on: Saccharomyces cerevisiae BY4741 SeMeCo community; experiment: z-score of subpopulation abundance vs DMSO median, subpopulation auxotrophic for HLUM; higher = larger share of this subpopulation than in DMSO controls; details: 10 µM; 24 h; SM minimal medium; subpopulation (auxotrophy): HLUM
How it was run: as §1

Structure (SMILES) | mean cell size [1] | z-score of prototroph abundance [2] | z-score of subpopulation abundance [3] | z-score of subpopulation abundance [4] | z-score of subpopulation abundance [5] | z-score of subpopulation abundance [6] | z-score of subpopulation abundance [7] | z-score of subpopulation abundance [8] | z-score of subpopulation abundance [9] | z-score of subpopulation abundance [10] | z-score of subpopulation abundance [11] | z-score of subpopulation abundance [12] | z-score of subpopulation abundance [13] | z-score of subpopulation abundance [14] | z-score of subpopulation abundance [15] | z-score of subpopulation abundance [16] | z-score of subpopulation abundance [17]
Nc1nc2[nH]cc(CCc3ccc(C(=O)N[C@@H](CCC(=O)O)C(=O)O)cc3)c2c(=O)[nH]1 [Pemetrexed Disodium Hydrate] | 14.5 ± 0.077 | 3.18 | -9.02 | 3.26 | 3.82 | 1.43 | -3.99 | -4.93 | 1.99 | 5.03 | 11.4 | 1.25 | -4.9 | -3.47 | – | – | –
COc1cc(O)c(C(=O)Nc2nc(C(=O)NCCN(C(C)C)C(C)C)cs2)cc1OC [Acotiamide] | 12.14 ± 0.12 | – | 0.17 | 1.18 | 0.24 | 0.41 | 1.66 | 0.64 | – | – | 1.61 | 0.73 | 0.93 | 1.3 | -0.39 | 0.28 | 1.15
Nc1nc(/C(=C/CC(=O)O)C(=O)N[C@@H]2C(=O)N3C(C(=O)O)=CCS[C@H]23)cs1 [Ceftibuten dihydrate] | 12.6 ± 0.21 | 0.52 | 0.21 | 0.22 | -0.33 | -0.12 | 0.1 | -0.56 | -0.31 | -0.1 | -0.13 | 0.65 | -1.27 | 0.4 | -0.28 | -0.49 | –
C1CCN2C[C@@H]3C[C@@H](CN4CCCC[C@@H]34)[C@H]2C1 [(-)-Sparteine Sulfate] | 12.2 ± 0.3 | 0.31 | -0.03 | -0.01 | 1.38 | -0.85 | -0.13 | 0.08 | -0.03 | 1.4 | -0.52 | -0.86 | 0.1 | -0.1 | – | – | –
CN(C)[C@@H](CCOc1cccc2ccccc12)c1ccccc1 [Dapoxetine HCl] | 12.3 ± 0.037 | 0.05 | -0.23 | 0.84 | -0.41 | 0.55 | 0.47 | -0.39 | -0.49 | 0.57 | 1.25 | -0.47 | -0.28 | 0.92 | -0.41 | -0.35 | –
CO[C@H]1C[C@@H]2CC[C@@H](C)[C@@](O)(O2)C(=O)C(=O)N2CCCC[C@H]2C(=O)O[C@H]([C@H](C)C[C@@H]2CC[C@@H](OCCO)[C@H](OC)C2)CC(=O)[C@H](C)/C=C(\C)[C@@H](O)[C@@H](OC)C(=O)[C@H](C)C[C@H](C)/C=C/C=C/C=C/1C [Everolimus (RAD001)] | 14.17 ± 0.11 | -18.1 | -1.38 | -0.87 | – | 2.59 | 4.3 | 22.4 | 27.1 | 12.2 | 22.9 | 19 | 32.4 | 12.4 | 2.5 | 12.8 | –
CCCCNC(=O)NS(=O)(=O)c1ccc(C)cc1 [Tolbutamide] | 12.5 ± 0.33 | 0.43 | -0.57 | -0.55 | -0.84 | -1.03 | -0.86 | -0.14 | – | -0.54 | -0.37 | -0.11 | -0.36 | – | 0.61 | -0.16 | 0.19
COc1cc([C@@H]2c3cc4c(cc3[C@@H](O[C@@H]3O[C@@H]5CO[C@@H](C)O[C@H]5[C@H](O)[C@H]3O)[C@H]3COC(=O)[C@H]23)OCO4)cc(OC)c1O [Etoposide] | 12.44 ± 0.11 | -0.82 | 0.21 | 0.2 | 0.15 | 0.39 | 0.96 | 0.36 | 0.37 | 0.84 | 0.56 | 0.66 | 0.64 | 0.64 | 0.39 | 0.47 | –
CCCCCCCCCCCCCCCCOP(=O)([O-])OCC[N+](C)(C)C [Miltefosine] | 7.76 ± 0.26 | -22.6 | -7.93 | -5.76 | -10.2 | 7.16 | -4.09 | 0.26 | – | 3.75 | 0.88 | 15.6 | 142 | – | -5.15 | 31.2 | 161
CC(=O)OCC(COC(C)=O)OC(C)=O [Triacetin] | 12.4 ± 0.15 | 0.21 | -0.16 | -0.06 | 0.22 | -0.81 | 0.2 | 0.03 | 0.55 | -0.02 | -1.12 | -0.57 | 0.7 | 0.32 | 0.01 | -0.42 | –
C#CCN(C)Cc1ccccc1 [Pargyline hydrochloride] | 12.7 ± 0.23 | 0.24 | -0.55 | 0.76 | -0.83 | 1.29 | -0.51 | -0.95 | -0.08 | – | 0.43 | -0.13 | 0 | 0.15 | 0.56 | -0.55 | –
C[C@]12CC[C@@H]3c4ccc(O)cc4C[C@@H](CCCCCCCCC[S+]([O-])CCCC(F)(F)C(F)(F)F)[C@H]3[C@@H]1CC[C@@H]2O (some centres not stated) [Fulvestrant] | 12.4 ± 0.074 | -1.17 | 0.89 | 1.23 | 0.56 | 0.81 | 1.39 | 0.9 | 0.88 | 0.87 | 1.48 | 0.89 | 1.23 | 1.7 | -0.43 | 0.53 | –
CCCCCCCCCCCCCCCCCCOP(=O)([O-])OC1CC[N+](C)(C)CC1 [Perifosine (KRX-0401)] | 9.8 ± 0.56 | -18.5 | -5.15 | -0.46 | 3.48 | 12.1 | 1.78 | 12.7 | – | 18.8 | 13.3 | 31.5 | 45.1 | – | -2.84 | 7.06 | 180
Fc1ccc([C@@H]2CCNC[C@H]2COc2ccc3c(c2)OCO3)cc1 [Paroxetine HCl] | 12.47 ± 0.086 | 0.34 | -0.31 | -0.43 | 0.09 | -0.16 | -0.61 | -0.49 | – | – | -0.09 | 0.16 | -0.39 | -1.08 | 0.75 | -0.16 | 0.06
